Screening data as filed in PubChem BioAssay.
DAX1 inh-1 – inhibitors of DAX1 repression of SF-1 activated StAR promoter; inhibition, % at 6.8 µM; 1.1% of 370,000 active; AID 652010; HEK293T StAR-luciferase reporter, SF-1/DAX-1 repression relief;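 active = inhibition above the mean over all tested compounds plus 3 SD, cut at about 3.6% in these data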;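 note: higher inhibition means more luminescence from relief of DAX-1 repression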
ssDAF12 agonist – S. stercoralis DAF-12 activation, primary screen; 1% of 370,000 active; activation, % at 6.8 µM; HEK293 ssDAF-12/GRIP1 lit1-tk-luc reporter, luminescence; % of 3 µM dafachronic acid response; AID 652126;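 active = activation above the mean over all tested compounds plus 3 SD, cut at about 0.9% in these data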
hcDAF12 agonist – H. contortus DAF-12 activation, primary screen. HEK293 hcDAF-12 lit1-tk-luc reporter, luminescence; 0% DMSO, 100% Δ7-dafachronic acid. activation, % at 6.8 µM. 1.4% of 370,000 active;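 active = activation above the mean of all tested compounds plus 3 SD, cut at about 5.5% in these data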
DAX1 inh-2 – inhibitors of human orphan nuclear receptor DAX1 (NR0B1); P51843; HEK293 Gal4-DAX1 luciferase reporter, luminescence; inhibition, % at 6.75 µM; 0.99% of 340,000 active;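 active = inhibition above the mean over all tested compounds plus 3 SD, cut at about 4.2% in these data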;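 note: inhibition shows as a rise in luminescence from relieved DAX1 repression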
hgDAF-12 ag – activates the H. glycines DAF-12 receptor ligand-binding domain. HEK293 GAL4-hgDAF12 UAS-luciferase reporter, agonist luminescence; normalized to butyrate control. activation, % at 6.8 µM. 1.8% of 370,000 active;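 active = activation above a cutoff set at the mean of all screened compounds plus 3 SD, cut at about 10% in these data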
DAX1 inh confirm – confirmation of human DAX1 (NR0B1) inhibitors; 87% of 2,400 active; shares compounds with DAX1 inh-1; inhibition, % at 6.8 µM; HEK293T StAR-promoter luciferase reporter, SF-1/DAX-1 repression;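 active = inhibition above the average of every tested compound plus 3 SD, cut at about 3.8% in these data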;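 note: active compounds raise luminescence by relieving repression of the StAR reporter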
SF1 mutant ctr – nonselective inhibitor or artifact in SF-1 mutant DAX1 counter-screen | HEK293 StAR-luciferase, SF-1 AF2 mutant, luminescence | shares compounds with DAX1 inh-1 | inhibition, % at 6.8 µM | 78% of 2,400 active;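 active = inhibition above the mean of all tested compounds plus 3 SD, cut at about 3% in these data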
LXR ag – counter-screen for hcDAF-12 agonists: agonists of human LXR-beta; shares compounds with hcDAF12 agonist; HEK293 Gal4-LXR tk-luc reporter, luminescence, 24 h; normalized: DMSO 0%, positive control 100%; activation, % at 6.8 µM; 3,400 tested, under 10 active;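 active = mean percent activation of the reporter above a cutoff set as the average over tested compounds plus their standard deviation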
Target sequence (P55055 whole entry, looked up, the tested form may be a part): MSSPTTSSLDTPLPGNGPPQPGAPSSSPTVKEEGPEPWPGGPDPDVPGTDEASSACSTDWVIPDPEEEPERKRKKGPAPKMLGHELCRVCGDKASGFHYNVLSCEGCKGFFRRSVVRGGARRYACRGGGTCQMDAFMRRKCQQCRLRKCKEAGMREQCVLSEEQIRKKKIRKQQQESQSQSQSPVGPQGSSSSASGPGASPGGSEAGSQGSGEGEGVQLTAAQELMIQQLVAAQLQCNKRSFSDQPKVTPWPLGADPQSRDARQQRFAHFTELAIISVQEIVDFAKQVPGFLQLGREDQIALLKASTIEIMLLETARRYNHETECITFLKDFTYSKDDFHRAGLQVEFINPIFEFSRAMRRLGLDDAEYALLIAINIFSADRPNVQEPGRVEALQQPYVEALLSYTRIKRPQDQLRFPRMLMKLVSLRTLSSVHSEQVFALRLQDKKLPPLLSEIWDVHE
hcDAF12 conf – hcDAF-12 agonism, confirmation assay; AID 743032; shares compounds with hcDAF12 agonist; activation, % at 6.8 µM; 61% of 3,400 active; HEK293 hcDAF-12 lit1-tk-luc reporter, luminescence; % of Δ7-dafachronic acid response;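 active = mean activation across triplicate tests above the threshold derived from the earlier primary screen, cut at about 5.5% in these data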
hgDAF12 ag – hgDAF-12 agonism, confirmation assay; shares compounds with hgDAF-12 ag; HEK293 GAL4-hgDAF12 luciferase reporter, agonist mode; percent of butyrate response; activation, % at 6.8 µM; 80% of 3,300 active;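 active = mean activation over triplicate wells above the hit cutoff derived from the earlier primary screen, cut at about 11% in these data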
LXR ag 2 – counter-screen for DAF-12 agonists: agonists of human LXR-beta; shares compounds with hgDAF-12 ag; HEK293 Gal4-LXR luciferase reporter, 24 h; activation, % at 6.8 µM; 3,300 tested, under 10 active;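 active = mean activation of the triplicate above a set limit carried over from the primary screen, none filed active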
Large screens that a line does not name were inactive (follow-up assays come after a bar, where shown). Compounds with a hit are over-represented: about 4.1% of the library has one in this group of screens.

COc1cc2c(cc1NC(=O)C(C)Sc1nc3ccccc3n1C)oc1ccccc12 (stereo unspecified)	none
Cc1csc(NC(=O)COc2ccc3c(c2)CCC3)n1	DAX1 inh-1 4.7, hgDAF-12 ag 14 | DAX1 inh confirm 9.6 | SF1 mutant ctr 8.5 | hgDAF12 ag 17 | LXR ag 2 inactive
Cc1c(C(=O)OC2CCC(C)CC2)[nH]c2c1C(=O)CCC2 (stereo unspecified)	DAX1 inh-1 7.3, DAX1 inh-2 5.8, hgDAF-12 ag 15 | DAX1 inh confirm 15 | SF1 mutant ctr 5.9 | hgDAF12 ag 21 | LXR ag 2 inactive
CCCc1ccc(OCc2ccc(C(=O)N/N=C/c3cccnc3)o2)cc1	DAX1 inh-1 5.9, hgDAF-12 ag 14 | DAX1 inh confirm 6.9 | SF1 mutant ctr 4.3 | hgDAF12 ag 17 | LXR ag 2 inactive
CC(=O)c1cccc(Nc2ccc(Br)cc2)c1	DAX1 inh-1 9.7, hgDAF-12 ag 14 (no result: DAX1 inh-2) | DAX1 inh confirm 12 | SF1 mutant ctr 6.3 | hgDAF12 ag inactive | LXR ag 2 inactive
COc1ccc(CN2C/C(=C/C3=CCCCC3)N(C(=O)OCc3ccccc3)C2=N)c(OC)c1	none (no result: DAX1 inh-2)
c1ccc(CN2CCOCC2)cc1	none
CC(=O)c1sc(NC(=O)c2ccccc2F)nc1C	DAX1 inh-1 5.4, hgDAF-12 ag 14 | DAX1 inh confirm 13 | SF1 mutant ctr 6.4 | hgDAF12 ag 14 | LXR ag 2 inactive
COc1ccc2c(c1)CNC2CS(=O)(=O)NCc1ccccc1 (stereo unspecified)	none (no result: DAX1 inh-2)
CCOC(=O)c1c(C)[nH]c(N=Nc2ccc(C)cc2)c1C	DAX1 inh-1 4.9, hgDAF-12 ag 15 | DAX1 inh confirm 12 | SF1 mutant ctr 6.0 | hgDAF12 ag 18 | LXR ag 2 inactive
CCc1ccc(NC(=O)NC2CCCCCCC2)cc1	DAX1 inh-1 7.9, hgDAF-12 ag 17.1 | DAX1 inh confirm 10.4 | SF1 mutant ctr 5.4 | hgDAF12 ag 17.7 | LXR ag 2 inactive
c1csc(-c2nnc(-c3ccc(N4CCOCC4)cc3)o2)c1	DAX1 inh-1 5.1, hcDAF12 agonist 5.8, hgDAF-12 ag 15 | DAX1 inh confirm 14 | SF1 mutant ctr 6.2 | hgDAF12 ag 19 | LXR ag 2 inactive
O=C(/C=C/c1ccc(O)c(O)c1)NC(=O)c1ccccc1O	DAX1 inh-1 4.6, hcDAF12 agonist 6.5, hgDAF-12 ag 15 | DAX1 inh confirm 8.1 | SF1 mutant ctr 4.0 | hgDAF12 ag 13 | LXR ag 2 inactive
Cc1cc(NC(=O)c2ccc(NS(=O)(=O)c3ccccc3F)cc2)no1	none (no result: DAX1 inh-2)
